Test systems include SK-MEL-2 melanoma; EKVX NSCLC; SN12C renal; UO-31 renal; TK-10 renal; ACHN renal; CAKI-1 renal; A498 renal; CCRF-CEM leukemia; MOLT-4 leukemia.
Experiment in all cases: NCI-60 one-dose screen, 48 h (100 = growth as untreated, 0 = no growth, -100 = all killed)
Common to all, as to conditions: 10 µM unless noted

This is part of a sample that, as a whole, favours compounds with a hit. Of some 83,000 tested, about 20% had one in any assay.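 The endpoint reported here, percent growth, reads 100 for growth as untreated, 0 for no net growth and -100 for all cells dead.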 Values without a mark were called inactive. Activity calls are given as the source filed them. Rule for the calls: active = growth percent below 10; inactive = the rest.

On to `CC/C=C\C[C@H](O)C/C=C1/C(=O)C=C[C@@H]1C/C=C\CCCC(=O)NC`, for which the growth in the assay on SK-MEL-2 melanoma is 16.1%; with EKVX NSCLC it was 23.8%; in the assay on SN12C renal, -3.66% (active); in the assay with UO-31 renal, -76.8% (active); in the assay on TK-10 renal, -8.31% (active); in the assay on ACHN renal, -86.1% (active). Besides, the growth in the assay on CAKI-1 renal is 4.85% (active); in the assay on A498 renal, 56.1%; in the assay on CCRF-CEM leukemia it was -14.6% (active); in the assay with MOLT-4 leukemia it was -14.1% (active).
On to `COc1ccc(/C=N\NC(=O)CN2CCN(c3cc4c(cc3F)c(=O)c(C(=O)N/N=C/c3ccc(OC)cc3)cn4C3CC3)CC2)cc1`, for which the growth in the assay on SK-MEL-2 melanoma was 103%; with EKVX NSCLC, 71.7%; in the assay with SN12C renal it was 79%; in the assay with UO-31 renal it was 57.6%; in the assay with TK-10 renal, 100%; in the assay on ACHN renal, 89.7%. Besides, the growth in the assay with CAKI-1 renal is 95.1%; with A498 renal, 73.6%; with CCRF-CEM leukemia, 81.5%; in the assay on MOLT-4 leukemia, 60%.
Turning to `CCCCCCCCSC1=CC(=O)C(OC)=C(OC)C1=O`, the growth with SK-MEL-2 melanoma is 26.3%; in the assay on EKVX NSCLC, 43.8%; in the assay with SN12C renal, 10.7%; in the assay with UO-31 renal it was -92.7% (active); in the assay on TK-10 renal it was -99.3% (active); in the assay on ACHN renal, -77.8% (active). Further, the growth with CAKI-1 renal is -45.6% (active); with A498 renal it was 65.5%; in the assay on CCRF-CEM leukemia, -15.8% (active); in the assay on MOLT-4 leukemia it was -5.17% (active).
`C(=N\Nc1nnn(Cc2ccccc2)n1)/c1ccccc1`: the growth in the assay with SK-MEL-2 melanoma was 34%; in the assay on EKVX NSCLC, 57.6%; in the assay with SN12C renal, 67.5%; with UO-31 renal it was 61.2%; in the assay with TK-10 renal, 76.6%; in the assay on ACHN renal, 67.2%. In addition, the growth was 95.2% with CAKI-1 renal, 38.2% with A498 renal, 35% in the assay on CCRF-CEM leukemia and 38.2% in the assay on MOLT-4 leukemia.
In the case of `COc1ccc(C(=O)COc2ccc(/C=C3\Oc4ccc(Cl)cc4C3=O)cc2)cc1`, the growth was 71.1% in the assay with SK-MEL-2 melanoma; 86.8% in the assay with EKVX NSCLC; 103% with SN12C renal; 83.4% in the assay on UO-31 renal; 105% in the assay with TK-10 renal; 109% with ACHN renal. Also, the growth is 98.1% with CAKI-1 renal, 109% in the assay with A498 renal, 122% in the assay on CCRF-CEM leukemia and -17.8% (active) with MOLT-4 leukemia.
`COc1ccc(OCC(=O)Nc2ccc(-c3nc4ccccc4s3)cc2C)cc1`: the growth was 94.1% with SK-MEL-2 melanoma; 65% in the assay on EKVX NSCLC; 88.8% in the assay with SN12C renal; 44.7% in the assay on UO-31 renal; 64.9% in the assay with TK-10 renal; 99.4% in the assay on ACHN renal. For the same compound, the growth was 78.4% with CAKI-1 renal, 101% in the assay with A498 renal, 89.6% in the assay with CCRF-CEM leukemia and 55.9% in the assay on MOLT-4 leukemia.
For `CCN(CC)CCCC(C)Nc1ccnc2c(OC)cccc12` (stereo not given), the growth in the assay with SK-MEL-2 melanoma is 127%; in the assay with EKVX NSCLC, 112%; in the assay on SN12C renal, 101%; in the assay with UO-31 renal it was 87.4%; in the assay with TK-10 renal it was 120%; with ACHN renal, 122%. Further, the growth in the assay on CAKI-1 renal is 101%; in the assay on A498 renal, 135%; in the assay with CCRF-CEM leukemia, 94.3%; with MOLT-4 leukemia, 102%.
Regarding `Cc1cc(Cl)ccc1Nc1nc(C(F)(F)F)ccc1C(=O)N/N=C/c1ccc(F)cc1`, the growth in the assay with SK-MEL-2 melanoma was -5.51% (active); with EKVX NSCLC, 16.7%; in the assay with SN12C renal it was 8.7% (active); with UO-31 renal it was 2.45% (active); with TK-10 renal it was 0.832% (active); with ACHN renal, 7.12% (active). Further, the growth is 9.97% (active) in the assay with CAKI-1 renal, 8.05% (active) in the assay with A498 renal, 4.12% (active) in the assay on CCRF-CEM leukemia and -6.74% (active) with MOLT-4 leukemia.
As to `CN1CCN(Cc2ccc(NC(=O)c3[nH]ncc3Nc3ccnc4ccsc34)cc2)CC1`, the growth with SK-MEL-2 melanoma is 64.9%; in the assay with EKVX NSCLC, 41.1%; in the assay on SN12C renal, 21.3%; in the assay on UO-31 renal, 44.5%; in the assay with TK-10 renal, 58.6%; with ACHN renal it was 13.5%. Further, the growth in the assay on CAKI-1 renal is 59.3%; in the assay on A498 renal it was 17%; with CCRF-CEM leukemia, 11%; with MOLT-4 leukemia, 2.39% (active).
In the case of `CCOC(=O)c1cnc2cc(Cl)c(F)cc2c1Nc1cccc(NS(C)(=O)=O)c1`, the growth is 113% in the assay with SK-MEL-2 melanoma; 90.8% in the assay on EKVX NSCLC; 100% in the assay on SN12C renal; 73.3% with UO-31 renal; 124% in the assay with TK-10 renal; 93.5% with ACHN renal. The growth with CAKI-1 renal was 86.2%; with A498 renal, 78.9%; with CCRF-CEM leukemia, 103%; in the assay on MOLT-4 leukemia, 99.9%.
For the compound `CC[C@]12C=CCN3CC[C@@]4(c5ccc(OC)cc5N(C)[C@H]4[C@@](O)(C(=O)OC)[C@@H]1OC(=O)CCC(=O)N[C@@H](Cc1c[nH]c4ccccc14)C(=O)OC)[C@@H]32`, the growth in the assay on SK-MEL-2 melanoma was 54.4%; in the assay with EKVX NSCLC, 93.3%; with SN12C renal, 71.5%; in the assay with UO-31 renal, 83%; with TK-10 renal, 87.4%; with ACHN renal it was 93%. Also, the growth in the assay with CAKI-1 renal is 108%; with A498 renal, 83.4%; in the assay with CCRF-CEM leukemia it was 28.9%; in the assay with MOLT-4 leukemia, -35.5% (active).
Consider `CNC(=O)c1cc(Oc2ccc3nc(NC(=O)Nc4ccc(N5CCC(N(C)C)CC5)cc4)sc3c2)ccn1`, for which the growth with SK-MEL-2 melanoma is 117%; in the assay with EKVX NSCLC, 115%; in the assay on SN12C renal, 92.3%; in the assay with UO-31 renal, 87.7%; in the assay on TK-10 renal, 115%; in the assay on ACHN renal, 74.1%. In addition, the growth is 90.1% with CAKI-1 renal, 81.6% with A498 renal, 66.5% in the assay with CCRF-CEM leukemia and 61.4% with MOLT-4 leukemia.
`COc1ccc(CCN2CCCn3c2nc2ccccc2c3=O)cc1`: the growth with SK-MEL-2 melanoma was 51.1%; in the assay on EKVX NSCLC, 45.7%; with SN12C renal it was 45%; in the assay on UO-31 renal it was 41.1%; in the assay on TK-10 renal, 69.3%; in the assay with ACHN renal, 40.4%. For the same compound, the growth in the assay with CAKI-1 renal was 41.7%; in the assay with A498 renal, -3.97% (active); with CCRF-CEM leukemia, 21.1%; with MOLT-4 leukemia, 18.5%.
